Several values for one entry are separate records, joined by “and”; a condition that tells them apart may be missing. Equal values may be shown once. Inconclusive results are not listed. Activity calls are given as the source filed them. The call rests on the fitted dose curve; in most records, active means well fitted inhibition curve with a large enough effect; inconclusive means small, poorly fitted or top-dose-only effect; inactive means flat fitted curve, though single readings scatter.
Potency means the concentration at half of the fitted maximal effect.

The nature of this test: Primary qHTS for inhibitors of nuclear receptor binding SET domain protein 2 (NSD2) in an isogenic RCH-ACV NSD2 p.E1099K mutant (9B) (AID 1645876). Further: nearly all actives have a fitted effect of over 70% in size. The following applies: RCH-ACV (leukaemia line) NSD2 E1099K (9B) viability, CellTiter-Glo, 72 h; series mostly up to 44.9 µM. On the technique in general: qHTS replaces the single test concentration by a dilution series.
As for `CNc1nc(-c2ccc3c(N)n[nH]c3c2)cc(N2CC(C(=O)NC3CCCCC3)CCC2C)n1` (stereo not given), the Potency was 0.578 µM (active). As for `CNc1cc(OC)c(C(=O)N[C@@H]2CCN(Cc3ccccc3)[C@@H]2C)cc1Cl`, the figure is 20.5 µM (active); as for `CCOC(=O)CCC(=O)O[C@H]1[C@H](O[C@@H]2[C@@H](C)[C@H](O[C@H]3C[C@@](C)(OC)[C@@H](O)[C@H](C)O3)[C@@H](C)C(=O)O[C@H](CC)[C@@](C)(O)[C@H](O)[C@@H](C)C(=O)[C@H](C)CC2(C)O)O[C@H](C)C[C@@H]1N(C)C` (stereo not given in full), “inactive”. As for `COc1cc(-c2cc(-c3cccc(O)c3)cnc2N)cc(OC)c1OC`, the figure is 10.3 µM (active); as for `C=C1C(=O)O[C@@H]2C[C@@H](C)[C@]34C[C@]5(C(=O)O[C@H]6CC(C)=C([C@H](C)CCCO)[C@H](OC(=O)C(C)CC)[C@H]65)[C@@H](C(C)=C3C[C@@H]12)[C@H]4OC(C)=O` (stereo not given in full), 2.16 µM (active); as for `CC(=O)Nc1ccc(C(=O)Nc2ccccc2N)cc1`, 3.55 µM (active) and 3.72 µM (active).

`C[C@H](NC(=O)C(C)(C)Oc1ccc(C(F)(F)F)cn1)[C@@H](Cc1ccc(Cl)cc1)c1cccc(C#N)c1`: the Potency is 16.3 µM (active). The value for `CN(C)CC(=O)Nc1ccc2[nH]c(=O)c3ccccc3c2c1` was 20.5 µM (active); that for `C[C@@H](CN1CCC(n2c(=O)[nH]c3cc(Cl)ccc32)CC1)NC(=O)c1ccc2ccccc2c1` was 10.3 µM (active); that for `CC(C)c1ccc(NC(=O)C(c2ccccc2)N(C)C(=O)Cc2c[nH]c3ccccc23)cc1` (stereo not given) was 20.5 µM (active).

Values taken from PubChem BioAssay (NCATS).
